HUVEC tox IL1B: toxic to HUVEC cells under IL-1B stimulation; 94,000 tested, 0.41% active; HUVEC cell count loss, Hoechst imaging, IL-1B stimulated; cell count reduction, % at 2 µM;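 active = cell count reduction more than 3 SD above the screen-wide mean, cut at about 70% in these data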;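 also: normalized per plate to untreated control cells as the no-loss baseline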
NFkB transloc inh: blocks IL-1B driven NFkB nuclear translocation in HUVEC cells; HUVEC IL-1B NFkB p65 nuclear translocation imaging; inhibition, % at 2 µM; 94,000 tested, 0.43% active;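 active = inhibition above about 30% together with a positive call from visual inspection of the well image, limit read from the data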;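 also: nuclear over cytoplasmic p65 intensity ratio measured by imaging; 0% = IL-1B stimulated DMSO wells and 100% = unstimulated DMSO wells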
Phagocytosis inh: blocks phagocytosis by macrophages; J774A.1 macrophage IgG-bead phagocytosis, imaging; inhibition, % at 5 µM; 110,000 tested, 0.07% active; AID 1029;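 active = inhibition above the mean of the plate negative controls plus 5 SD, cut at about 13% in these data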;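 also: phagocytic index as fraction of beads internalized from green versus red external bead signal; plate controls were DMSO negative control for no effect and cytochalasin-D positive control for full effect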
HUVEC tox TNFa: toxic to HUVEC cells under TNF alpha stimulation. 93,000 tested, 0.17% active. HUVEC TNFalpha-stimulated, Hoechst cell count, imaging. cell count reduction, % at 2 µM;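 active = cell count reduction exceeding the screen mean by over 5 SD, scaled to untreated wells per plate, cut at about 78% in these data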;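 also: cells counted after 24 h of TNF alpha exposure following the 1 h pretreatment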
IL1B NFkB pot: enhances IL-1B driven NFkB nuclear translocation; 94,000 tested, 0.3% active; AID 819; HUVEC IL-1B NFkB p65 nuclear translocation imaging; activation, % at 2 µM;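 active = activation above 40%, about the mean plus 3 SD, also judged a hit on visual image review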;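 also: percent activation is computed from the nuclear over cytoplasmic p65 intensity ratio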
* = called active by the depositor; / = no result given; + = active, no number; ! = not confirmed by another sample; [ ] = another dose, or the depositor's remark. An excerpt weighted towards active compounds, which were near 0.93% of everything screened.

SMILES | HUVEC tox IL1B | NFkB transloc inh | Phagocytosis inh | HUVEC tox TNFa | IL1B NFkB pot
Cc1cc(C)cc(NC(=O)c2cccn2-c2ncc(C(F)(F)F)cc2Cl)c1 | -17 | 0 | / | -15 | 0
Cc1cccc(NC(=O)c2cc3ccccc3o2)c1 | -25 | -30 | / | 4 | 30
O=C(c1cc2sccc2n1Cc1ccccc1)N1CCN(c2nc3ccccc3s2)CC1 | 0 | 7 | / | -4 | -7
CN(C)c1nc(N)nc(/C(C#N)=C/C2CC3C=CC2C3)n1 (stereo not given) | -1 | -42 | -1 | -23 | 42*
Cc1cccc(NC(=O)C2CC(=O)n3cnnc3S2)c1 (stereo not given) | 6 | -6 | 1 | -14 | 6
COCc1cc(Sc2c(Cl)cccc2Cl)nc(-c2ccccc2)n1 | 88* | -7 | 0 | -28 | 7
CCCN(CCC)S(=O)(=O)c1ccc(NC(=O)COc2ccccc2)cc1 | 11 | -11 | -1 | -10 | 11
O=C(N/N=C/c1ccc(Br)o1)c1ccc2c(c1)OCCO2 | / | / | -2 | / | /
COc1ccc2cc(C(=O)Nc3ccc(Cl)cc3)sc(=O)c2c1OC | / | / | -9 | / | /
O=C(Nc1cccc(C(F)(F)F)c1)c1cccnc1N1CCN(c2ccccc2)CC1 | 10 | 1 | 0 | 2 | -1
COCCn1c(C(C)C)nc2oc3ccccc3c(=O)c2c1=O | 0 | -23 | -1 | -23 | 23
O=C(c1csc2ccccc12)N1CCN(c2ccc(Cl)c(Cl)c2)CC1 | 2 | 62* | / | -3 | -62
COc1ccc(CCNC(=O)C2CC(=O)N(c3ccccc3)C2)cc1OC (stereo not given) | 88* | 4 | 0 | -40 | -4
O=S(=O)(Cc1cc(Sc2ccc(Cl)cc2)nc(-c2ccccc2)n1)c1ccccc1 | 11 | -18 | 0 | 55 | 18
CCCC(=O)C1=C(O)C(C(=O)OC)C(C)(C)CC1=NC(C)(C)C (stereo not given) | 8 | 45* | 0 | 2 | -45
Cc1ccc2c(c1)/C(=N/O)CCS2 | / | / | 2 | -23 | /
CCN(C(=S)NC(=O)c1ccccc1Br)C1CCCCC1 | / | / | -5 | / | /
CN(C)C(=O)CN(C)S(=O)(=O)c1ccc(Cl)cc1 | -5 | 91* | 0 | -3 | -91
Clc1ccccc1OCc1nc(-c2ccccn2)no1 | 10 | 1 | 1 | -16 | -1
N#C/C(=C/c1cc(Br)cs1)C(=O)NCC1CCCO1 (stereo not given) | 88* | 97* | 6 | -16 | -97
CCC(C)NS(=O)(=O)c1ccc(OCC(=O)NCc2cccnc2)cc1 (stereo not given) | 80* | 98* | 1 | -17 | -98
CCOc1ccc(C(=O)NCC2CCCO2)cc1 (stereo not given) | -25 | -56 | -1 | -16 | 56*
Cc1ccc(Nc2nc(-c3c(C)nc4ccccn34)cs2)cc1 | 34 | 34* | / | 75 | -34
CCN(C(=O)COC(=O)c1c2c(nc3ccccc13)/C(=C/c1ccccc1)CC(C)C2)C1CCS(=O)(=O)C1 (stereo not given) | / | / | 0 | / | /
COc1cc(S(=O)(=O)Nc2cccc(C(=O)O)c2)c(OC)cc1Cl | 88* | 49* | 0 | -9 | -49
SMILES | HUVEC tox IL1B | NFkB transloc inh | Phagocytosis inh | HUVEC tox TNFa | IL1B NFkB pot
Cn1c(Cc2cccc3ccccc23)nnc1SCC(=O)N1CCN(c2ccccc2)CC1 | -13 | -3 | / | -7 | 3
Cc1nc2ccc(NC(=O)N3CCOCC3)cc2s1 | -39 | 51* | / | -10 | -51
COc1ccc(-c2c(C#N)c(SCC(=O)Nc3ccccc3)nc3c2CCCC3)cc1 | 6 | 5 | / | -31 | -5
COc1ccc(-n2c(Cc3cccn3C)nnc2SCC(=O)NCC2CCCO2)cc1 (stereo not given) | 11 | 37* | 1 | -18 | -37
COC(=O)c1ccc(NC(c2ccc(Cl)cc2)P(=O)(OC)OC)cc1 (stereo not given) | / | / | -4 | / | /
COc1ccc2nc(C)cc(SCC(=O)O)c2c1 | 18 | 40*! | -1 | -2 | -1
O=C(C1CCCN(S(=O)(=O)c2ccc(Br)s2)C1)N1CCCCCC1 (stereo not given) | -3 | 33* | 4 | -4 | -33
O=C(NC1(C(F)(F)F)C(=O)Nc2c1c(=O)[nH]c(=O)n2Cc1ccccc1)c1ccc(Cl)cc1Cl (stereo not given) | -1 | 7 | / | -4 | -7
CC(C)CNC(=S)Nc1ccccc1F | / | / | 9 | / | /
Clc1ccc(-c2nnc(SCc3ccon3)o2)c(Cl)c1 | 70* | 4 | / | -5 | -4
O=C(NC(Cc1ccccc1)c1ccc2c(c1)OCCCO2)c1ccc(F)cc1 (stereo not given) | -6 | -44 | 1 | 4 | 44*
O=C(COC(=O)Cc1cccc(C(F)(F)F)c1)Nc1ccccc1 | / | / | -3 | / | /
CCc1ccc(-n2c(SCc3c(C)noc3C)nnc2-c2ccncc2)cc1 | 17 | -66 | 0 | 6 | 67*
CCN(CC(=O)NC1CCCCC1)S(=O)(=O)c1ccc(Cl)cc1 | -22 | -27 | 1 | 13 | 27
O=C(O)c1cccc(NCc2ccncc2)c1 | -12 | -2 | 2 | -4 | 2
FC(F)Oc1ccc(NC(=S)NCc2ccccc2)cc1Cl | -18 | 30* | / | 0 | -30
CCOc1cc(S(=O)(=O)NCCc2cccc(C)c2)c(OCC)cc1-n1cnnn1 | 17 | 35* | 1 | 14 | -35
CCCC(=O)C1=C(O)C(C(=O)OC)C(C)(C)CC1=NC(C)C (stereo not given) | 10 | -9 | / | 2 | 9
Cn1cc([N+](=O)[O-])c(C(=O)Nc2nc(-c3ccc(Cl)cc3)cs2)n1 | -10 | 77* | 0 | 29 | -77
CCC(/C=C1\Sc2ccc(OC)cc2N1CCO)=C\c1sc2ccc(OC)cc2[n+]1CCO | / | / | +[fluoresces] | / | /
O=C1CCSc2cccc3cccc(c23)N1 | 1 | -8 | 0 | 84* | 8
COc1ccc(OC)c(N(CC(=O)Nc2cccnc2)S(=O)(=O)c2ccc(OC)c(OC)c2)c1 | 90* | 91* | 0 | -6 | -91
CCOc1ccc(C(=O)OCCN(C)C)cc1 | -1 | -58 | 0 | 2 | 58*
Cc1nnc(SCc2ccccc2C#N)n1-c1ccccc1 | 82* | -24 | 0 | -2 | 24
CCc1nnc(NC(=O)CSc2nnc(-c3cc4ccccc4cc3O)n2CC)s1 | / | / | -1 | / | /
Cc1cc(=O)c2cccc(Br)c2[nH]1 | 90* | 30* | / | -10 | -30
O=C(O)c1cc(NCc2ccc3c(c2)OCO3)ccc1N1CCOCC1 | -24 | 54* | -1 | -16 | -54
CCCCn1c(=O)nc2n(-c3ccccc3)c3ccccc3cc-2c1=O | -52 | -92 | -3 | 9 | 92*
Cc1ccc2nc(NC(=O)CN(C)S(=O)(=O)c3ccc(Br)s3)sc2c1 | 29 | 38* | -1 | -5 | -38
N#CC1=C(N2CCCCC2)c2cc3c(n2C1=O)CCCC3 | -12 | 0 | -6 | 7 | 0

Assay outcomes as filed in PubChem.
